# PAX8 reporter: lowers PAX8-driven luciferase in RMG-I cells; actives 1.2% (n = 360,000); AID 652154; RMG-I TPO-luciferase reporter, SteadyGlo, 24 h; inhibition, % at 12.6 µM;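 active = mean replicate inhibition at least 60% with every replicate also reaching 60%; inconclusive = only one of the two criteria is met; inactive = mean below 60% and not all replicates reaching 60%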;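 note: luciferase light reporting Pax8 driven TPO promoter activity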
# Shn3 inh set2: reduces Shn3 3'UTR luciferase signal in osteoblasts | Clone20 osteoblast Shn3 3'UTR firefly luciferase, 24 h | inhibition, % at 12.5 µM | actives 0.52% (n = 360,000);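 active = mean inhibition of at least 75% with every replicate also reaching 75%; inconclusive = mean inhibition at least 75% but some replicate below; inactive = mean inhibition below 75%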
# NSD2 inh: blocks human histone methyltransferase NSD2; O96028; NSD2 peptide methylation, AlphaScreen, 120 min; inhibition, % at 12.5 µM; actives 0.54% (n = 310,000); AID 743445; in the data active = inhibition above about 50%
# Target sequence (O96028 whole entry, looked up): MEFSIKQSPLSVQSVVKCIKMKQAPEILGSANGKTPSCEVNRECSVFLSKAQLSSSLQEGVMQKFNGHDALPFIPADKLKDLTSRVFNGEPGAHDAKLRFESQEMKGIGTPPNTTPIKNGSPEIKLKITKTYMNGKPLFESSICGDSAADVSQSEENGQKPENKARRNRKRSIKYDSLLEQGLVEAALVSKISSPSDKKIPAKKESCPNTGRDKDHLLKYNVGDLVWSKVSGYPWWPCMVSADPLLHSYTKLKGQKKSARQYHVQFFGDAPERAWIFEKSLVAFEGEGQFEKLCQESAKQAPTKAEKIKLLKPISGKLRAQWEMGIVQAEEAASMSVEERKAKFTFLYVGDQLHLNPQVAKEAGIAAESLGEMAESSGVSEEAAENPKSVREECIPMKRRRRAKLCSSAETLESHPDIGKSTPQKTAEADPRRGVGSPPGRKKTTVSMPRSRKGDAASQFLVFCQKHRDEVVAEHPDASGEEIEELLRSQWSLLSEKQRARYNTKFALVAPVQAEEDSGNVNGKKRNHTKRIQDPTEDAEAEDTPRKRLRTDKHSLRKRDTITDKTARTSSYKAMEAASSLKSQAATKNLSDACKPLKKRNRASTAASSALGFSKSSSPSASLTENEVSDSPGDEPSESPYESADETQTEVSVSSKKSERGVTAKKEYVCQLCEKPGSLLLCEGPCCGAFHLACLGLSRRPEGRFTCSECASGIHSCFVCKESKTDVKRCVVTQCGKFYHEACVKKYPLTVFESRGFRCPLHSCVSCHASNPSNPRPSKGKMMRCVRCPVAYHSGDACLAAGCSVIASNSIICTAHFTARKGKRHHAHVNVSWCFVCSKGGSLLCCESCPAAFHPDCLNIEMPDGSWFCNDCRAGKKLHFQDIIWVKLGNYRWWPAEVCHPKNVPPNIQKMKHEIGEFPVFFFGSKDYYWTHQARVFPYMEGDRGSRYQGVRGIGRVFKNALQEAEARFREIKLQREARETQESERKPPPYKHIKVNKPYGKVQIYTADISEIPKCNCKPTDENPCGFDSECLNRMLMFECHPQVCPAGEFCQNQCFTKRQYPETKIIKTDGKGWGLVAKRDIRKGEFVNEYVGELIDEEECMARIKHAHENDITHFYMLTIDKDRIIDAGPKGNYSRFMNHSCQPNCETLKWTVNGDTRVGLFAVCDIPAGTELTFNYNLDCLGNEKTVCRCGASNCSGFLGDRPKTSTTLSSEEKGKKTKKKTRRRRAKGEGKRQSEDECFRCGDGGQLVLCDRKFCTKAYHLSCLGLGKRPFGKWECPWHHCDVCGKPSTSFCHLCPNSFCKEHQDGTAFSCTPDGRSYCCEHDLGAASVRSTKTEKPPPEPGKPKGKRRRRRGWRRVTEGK
# HIV Env fusion: HIV envelope-mediated fusion inhibition; HeLa-JRFL Env/CEM21 cell fusion, luciferase; inhibition, % at 12.3 µM; actives 1.1% (n = 360,000); AID 651610;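 active = mean replicate inhibition score of at least 50 and every replicate individually at or above 50; inconclusive = only one of the two criteria met; inactive = mean below 50 and not all replicates reaching 50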
# N-glyco inh: N-linked glycosylation inhibition; D54 ERlucT glycosylation luciferase reporter, 24 h; percent of 100 nM tunicamycin response; reporter increase, % at 12.5 µM; actives 0.23% (n = 360,000); AID 588692;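 active = mean luciferase reporter signal, scaled so untreated is 0 and the glycosylation-blocking control 100, at or above a set limit in every replicate; inconclusive = mean reaches the limit but not every replicate does; inactive = mean below the limit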;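 note: luciferase carries N-glycosylation sites so blocking glycosylation raises the light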
# EBV LMP1 NFkB: inhibitors of Epstein-Barr LMP1-induced NF-kappaB reporter; LMP1-induced NF-kappaB luciferase reporter cells, luminescence; AID 504558; actives 0.69% (n = 350,000); inhibition, % at 12.5 µM; in the data active = inhibition above about 41%; inconclusive = no clear call, values can overlap the other calls
# Hits are given with their value; - = inactive; ? = inconclusive; . = no result given; ! = not confirmed by another sample; [ ] = another dose, or the depositor's remark. Hits are enriched below; roughly 2.8% of the tested compounds scored in any of these assays.
SMILES,PAX8 reporter,Shn3 inh set2,NSD2 inh,HIV Env fusion,N-glyco inh,EBV LMP1 NFkB
O=C(COc1ccc(Cl)cc1Cl)N1CCCN(C(=O)COc2ccc(Cl)cc2Cl)CC1,-,-,-,83,-,-
CNC(=O)C[C@H]1CC[C@H]2[C@@H](COc3ccc(NC(=O)Nc4ccccc4OC)cc3C(=O)N2C)O1,-,.,.,-,.,.
CN(CC(=O)Nc1ccc(F)cc1)C(=O)c1cccc(S(=O)(=O)N2CCN(c3ccc(F)cc3)CC2)c1,-,-,.,55.2,-,-
Oc1ccc(CNc2cccnc2)c2cccnc12,.,.,-,.,.,.
CO[C@H]1CN(C)C(=O)c2cc(NC(=O)C3CC3)ccc2OC[C@@H](C)N(C(=O)c2ccncc2)C[C@H]1C,-,.,.,-,.,.
CCOC(=O)c1c(CSc2ccc(CC)cc2)oc2ccc(O)c(CN(C)C)c12,-,89.6,-,56.5,-,-
COC(=O)C1=C(C(=O)c2ccccc2)C(c2ccccc2)n2nnnc2N1 (stereo not drawn),-,-,-,-,-,63
O=C(O)CC1NC(=S)N(Cc2ccccc2)C1=O (stereo not drawn),-,-,-,-,-,-
CC(C)Oc1ccc(S(=O)(=O)N2CCOCC2)cc1NC(=O)CC1CC2CCC1C2 (stereo not drawn),-,-,-,-,-,-
O=C(NC[C@H]1N[C@H](CO)[C@@H]1c1ccc(C2=CCCCC2)cc1)c1cccc(F)c1,-,.,.,.,.,.
COc1ccc(S(=O)(=O)N[C@H]2CC[C@@H](CCNC(=O)Cc3ccccn3)O[C@@H]2CO)cc1,-,.,.,-,.,.
Cc1ccc2c(c1)[C@H]1[C@H](CO2)[C@H](c2ccccc2)[C@]2(C)C(=O)Nc3ccc(Br)cc3C(=O)N12,-,-,.,-,30,-
COc1ccc(N2C(c3ccsc3)=Cc3cc4c(cc3C2c2c[nH]c3ccccc23)OCO4)cc1 (stereo not drawn),73.0,.,.,-,.,.
COc1ccc(CNC(=O)c2nc(S(=O)(=O)Cc3ccccc3)ncc2Cl)cc1,-,92,-,-,-,-
COc1ccc(C(=O)Nc2c3c(nn2-c2ccc([N+](=O)[O-])cc2)CS(=O)(=O)C3)cc1,-,-,-,-,-,-
C[C@@H]1CCn2cc(nn2)COC[C@H](c2ccccc2)NC1=O,-,.,.,-,.,.
C/C(=N\Nc1ncc(Cl)cc1Cl)c1ccccn1,.,86,.,.,-,85
Cc1noc(C)c1S(=O)(=O)N(C)C[C@H]1OCCCC[C@@H](C)Oc2ccc(NS(=O)(=O)c3ccc(Cl)cc3)cc2C(=O)N([C@@H](C)CO)C[C@@H]1C,88,.,.,-,.,.
O=C1N=C(N2CCN(c3ccccc3)CC2)S/C1=C\c1cn[nH]c1-c1ccccc1,-,-,-,.,-,-
CCCc1nnc(SCc2ccc(OCC)cc2)n1N,.,-,-,.,-,77
Cc1ccc(CN2C(=O)CCC2C(=O)NCCCN2CCC(C)CC2)cc1 (stereo not drawn),.,-,-,.,-,49.7
CC(C)N(CCCNC(=O)c1ccc(CS(=O)(=O)c2c(Cl)cccc2Cl)o1)Cc1ccccc1,62,-,-,-,-,-
C=CCn1c(-c2ccc(OC)cc2)csc1=Nc1c(C)n(C)n(-c2ccccc2)c1=O,.,-,-,.,-,42.5
COc1cc2nc(N3CCN(C(=O)[C@H]4COc5ccccc5O4)CC3)nc(N)c2cc1OC,-,-,.,-,-,-
C[C@@H]1CCCCO[C@@H](CN(C)C(=O)Nc2ccc(F)cc2)[C@@H](C)CN([C@H](C)CO)C(=O)c2cc(NC(=O)Nc3cccc4ccccc34)ccc2O1,-,.,.,-,.,.
SMILES,PAX8 reporter,Shn3 inh set2,NSD2 inh,HIV Env fusion,N-glyco inh,EBV LMP1 NFkB
CCN(CC)S(=O)(=O)c1ccc(N/N=C/c2cc(OC)ccc2O)nc1,68,-,-,-,-,46
C[C@@H]1CN([C@@H](C)CO)C(=O)c2cc(C#Cc3ccncc3)cnc2O[C@H]1CN(C)S(=O)(=O)c1ccccc1F,.,.,.,-,.,.
Cc1ccc(CNC(=O)CSc2c3c(nc4ccc(Cl)cc24)CCCC3)o1,.,84,-,-,-,-
COc1cc(-n2c(C)nc3cc(C(=O)O)ccc32)cc(OC)c1OC,-,-,-,-,-,-
N/C(=N\OC(=O)c1ccccc1Cl)c1ccncc1,-,-,.,-,-,-
COC(=O)c1ccc(C(=O)NC2CCCc3c2cnn3-c2ccc(C)c(C)c2)cc1 (stereo not drawn),-,-,-,72.0,-,-
CCCCCCCN1C(Nc2ccccc2)=NC[C@@H]1Cc1ccccc1,-,86,.,-,-,-
C[C@@H]1CN([C@H](C)CO)C(=O)c2cc(NS(=O)(=O)c3ccc(Cl)cc3)ccc2O[C@@H](C)CCCCO[C@H]1CN(C)Cc1ccc(Cl)c(Cl)c1,113,.,.,-,.,.
Oc1ccc(C[C@H]2CN([C@@H](Cc3ccc(O)cc3)CN3CCC[C@@H]3CN3C(=S)NC[C@@H]3Cc3ccccc3)C(=S)N2CC2CCCCCC2)cc1,89,-,.,-,-,.
CSc1nc(Cl)cc(Nc2ccccc2N)n1,-,-,-,79,-,-
O=C1OCCC1Sc1nnc(-c2ccc(Cl)cc2Cl)o1 (stereo not drawn),-,-,-,58.7,-,49.8
CC(C)N(C(=O)[C@H]1C[C@H](CC(=O)NCC23CC4CC(CC(C4)C2)C3)C(=O)N2CCc3c([nH]c4ccc(Cl)cc34)[C@]12C)C(C)C,66.6,-,.,.,-,-
COc1ccc(N(C(=O)Cc2cccs2)C(C(=O)NC2CCCC2)c2ccncc2)cc1OC (stereo not drawn),-,-,-,-,-,-
CC(=O)Nc1cccc(NC(=O)c2ccc(Br)cc2)c1,-,-,-,-,-,-
C[C@H](CO)N1C[C@H](C)[C@@H](CN(C)Cc2ccc(C(=O)O)cc2)OCc2cn(nn2)CCCC1=O,-,.,.,.,.,.
CCOc1ccc(N(CC(=O)N2CCc3ccccc32)S(=O)(=O)c2c(C)noc2C)cc1,-,-,.,-,-,47
Cc1ccc(SC2=C[C@@]3(O)CC[C@@H](O)[C@@](Sc4ccc(C)cc4)(C2=O)[C@H]3O)cc1,-,.,.,-,.,.
C[C@@H]1CN([C@H](C)CO)C(=O)c2cc(NS(C)(=O)=O)ccc2O[C@@H](C)CCCCO[C@H]1CN(C)C(=O)Nc1ccc(C(F)(F)F)cc1,-,.,.,-,.,.
O=C(NCCN1C(=O)S/C(=C\c2ccc(Cl)c([N+](=O)[O-])c2)C1=O)C1=COCCO1,70.4,-,-,-,-,-
CCCCNc1c(-c2cccc(-c3ccc(OC)cc3)c2)nc2cc(C)ccn12,-,87,.,-,-,-
